Drawing on PubChem BioAssay (EPA / NIEHS), this text covers outcome and AC50 for 16 compounds.

Inconclusive results are not listed. Active and inactive are the calls of the source. Rule for the calls, unless noted: active = hit-call score of the fitted dose curve at least 0.9, where 1 is the maximum; inactive = score below 0.9.

Assay [1] in a line: ACEA_ER_80hr: ACEA Biosciences xCELLigence Real-Time Cell Analysis on Estrogen Receptor Agonism for Proliferation (AID 2282667; active = hit-call score of the fitted dose curve at least 0.9, where 1 is the maximum). The settings on record: T47D proliferation, impedance (xCELLigence), 80 h. An outline of the steps:
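Real-time impedance growth kinetics of human T-47D breast cells read 80 h after dosing, gain-of-signal fitted relative to DMSO. Compounds: 1:4 serial series, top final concentration 100 uM, n = 2.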

Assay [2] in a line: ATG_CRE_CIS: Attagene CIS-FACTORIAL HepG2 Assay for human cAMP Responsive Element (CRE) binding protein 3 (AID 2282926). The settings on record: HepG2 CRE cis-reporter, Attagene multiplexed mRNA; actives raise or lower the signal. An outline of the steps: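 Multiplexed transcription-unit reporters transfected into HepG2; 24 h dosing; RT-PCR/capillary electrophoresis fluorescence read-out; bidirectional fit vs DMSO.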

Assay [3] concerns the target CCAAT/enhancer-binding protein beta (Homo sapiens) (UniProt P17676). Kind of assay: ATG_C_EBP_CIS: Attagene CIS-FACTORIAL HepG2 Assay for human CCAAT/Enhancer Binding Protein (C/EBP) beta (AID 2282927). The settings on record: HepG2 Attagene cis-factorial transcription factor reporter; actives raise or lower the signal. An outline of the steps:
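Endogenous transcription factor activity in human liver HepG2 cells is inferred from induction of a CEBPB-linked reporter mRNA. Exposure lasts 24 h; activity is fitted in both directions relative to DMSO.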

Assay [4] is described as follows: APR_HepG2_CellCycleArrest_24hr: Apredica 24-hour HepG2 Assay for Cell Cycle Arrest (AID 2282905).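 Note: cell cycle arrest scored as ratio of 2N to 4N nuclear DNA content.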 The settings on record: imaging, actives raise or lower the signal. An outline of the steps:
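HepG2, 24 hr dosing, 10-pt 0.39–200 uM in duplicate, 0.5% DMSO. Fixed 3.7% formaldehyde, permeabilized 0.5% Triton X-100, Hoechst 33342 2 ug/mL. Imaged 20x; nuclear DNA content quantified; bidirectional fit vs DMSO.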

The nature of assay [5]: APR_HepG2_NuclearSize_24hr: Apredica 24-hour HepG2 Assay for Nuclear Size (AID 2282907). The settings on record: high-content imaging, actives raise or lower the signal. An outline of the steps: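 HepG2, 24 hr dosing, 10-pt 0.39–200 uM, duplicates, 0.5% DMSO final; 3.7% formaldehyde fix, 0.5% Triton X-100; Hoechst 33342 nuclear stain; ArrayScan HCS, Cell Cycle analysis → nuclear size; bidirectional fit vs DMSO.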

Assay [6] can be described thus: APR_HepG2_CellLoss_24hr: Apredica 24-hour HepG2 Assay for Cell Loss (AID 2282908).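 For AC50: fit in both directions so a hit may be cell loss or gain.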 The settings on record: high-content imaging. Summed up: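 10-pt dose, 0.39–200 uM, n=2/plate; DMSO 0.5% v/v final as negative control. Fix 3.7% formaldehyde 30 min RT, permeabilize 0.5% Triton X-100, stain Hoechst 33342 2 ug/mL, image 20x. Nuclear count, bidirectional fit vs DMSO.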

Assay [7] can be described thus: APR_HepG2_MicrotubuleCSK_24hr: Apredica 24-hour HepG2 Assay for Microtubule CSK Stabilty (AID 2282909). The settings on record: HepG2 microtubule cytoskeleton imaging, actives raise or lower the signal. An outline of the steps:
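Human liver HepG2, 24 h dosing, 0.39–200 uM ×10 conc, dup, 0.5% DMSO. 3.7% formaldehyde fix, 0.5% Triton perm, anti-alpha-tubulin (1:200)/Cy5 secondary + Hoechst. HCS imaging, 6 fields/well; gain/loss fit vs DMSO.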

Assay [8] is described as follows: APR_HepG2_MitoticArrest_24hr: Apredica 24-hour HepG2 Assay for Mitotic Arrest (AID 2282910). The settings on record: high-content imaging, actives raise or lower the signal. An outline of the steps:
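Compounds are dosed onto HepG2 cells across ten concentrations up to 200 uM for 24 hr. Cells are then fixed in 3.7% formaldehyde, permeabilised, and labelled for phospho-histone H3 and nuclei; images are scored by cell cycle analysis and fitted bidirectionally relative to DMSO.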

A short description of assay [9]: APR_HepG2_MitoMembPot_24hr: Apredica 24-hour HepG2 Assay for Mitochondrial Membrane Potential (AID 2282911). The settings on record: imaging, actives raise or lower the signal. Summed up: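 Mitochondrial membrane potential imaged via MitoTracker Red CMXRos (250 nM, 30 min pre-fixation) in fixed HepG2 cells with Hoechst nuclear identification. Ten concentrations 0.39–200 uM, 24 h treatment, 0.5% DMSO; CCCP as positive control.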

Assay [10] can be described thus: APR_HepG2_MitoMass_24hr: Apredica 24-hour HepG2 Assay for Mitochondrial Mass (AID 2282912). The settings on record: high-content imaging, actives raise or lower the signal. An outline of the steps: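 Mitochondrial mass is read as MitoTracker Red fluorescence intensity from automated imaging, with bidirectional curve fitting relative to DMSO. HepG2 cells received compound (0.39–200 uM, 0.5% DMSO final) for 24 hr and were dye-loaded (250 nM, 30 min) before formaldehyde fixation.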

Assay [11] is described as follows: APR_HepG2_p53Act_24hr: Apredica 24-hour HepG2 Assay for p53 Activation (AID 2282913).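 Note: p53 protein immunofluorescence averaged per cell in HepG2 with Hoechst nuclei.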 The settings on record: high-content imaging, actives raise or lower the signal. An outline of the steps: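 Fluorescence imaging of formaldehyde-fixed HepG2 cells labelled for p53 and with Hoechst, 24 h after dosing (0.39–200 uM, duplicate wells, 0.5% v/v DMSO). Signal fitted in both directions relative to DMSO.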

Assay [12] can be described thus: APR_HepG2_CellCycleArrest_72hr: Apredica 72-hour HepG2 Assay for Cell Cycle Arrest (AID 2282914). The settings on record: high-content imaging, actives raise or lower the signal. An outline of the steps:
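Read-out: nuclear DNA content from Hoechst 33342 high-content imaging (20x, six fields/well) after 3.7% formaldehyde fixation, fitted bidirectionally against DMSO. Treatment was 72 h in HepG2, ten concentrations 0.39–200 uM, duplicate, 0.5% DMSO.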

The nature of assay [13]: APR_HepG2_CellLoss_72hr: Apredica 72-hour HepG2 Assay for Cell Loss (AID 2282915). The settings on record: high-content imaging. An outline of the steps:
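Cell number comes from Hoechst 33342-labelled nuclei, imaged at 20x after 3.7% formaldehyde fixation. Dosing was 0.39–200 uM, ten concentrations in duplicate, 0.5% DMSO final, for 72 h. Bidirectional fit relative to DMSO baseline.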

Assay [14] is described as follows: APR_HepG2_P-H2AX_72hr: Apredica 72-hour HepG2 Assay for H2AX Phosphorylation (AID 2282916).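 Note: phospho-histone H2A.x immunostain intensity per cell marking DNA damage.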 The settings on record: imaging, actives raise or lower the signal. An outline of the steps:
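HepG2; cpd 0.39–200 uM ×10 conc, duplicates; 0.5% DMSO; 72 hr. Fix 3.7% formaldehyde 30 min RT, 0.5% Triton X-100 10 min. Anti-phospho-H2A.x 1:200 + Hoechst 2 ug/mL, 60 min RT; ArrayScan imaging.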

Assay [15] in a line: APR_HepG2_MitoticArrest_72hr: Apredica 72-hour HepG2 Assay for Mitotic Arrest (AID 2282918). The settings on record: high-content imaging, actives raise or lower the signal. An outline of the steps: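 High-content imaging of fixed human HepG2 cells after 72 h compound exposure (0.39–200 uM, duplicates, 0.5% DMSO); mitotic arrest scored from phospho-histone H3 and nuclear Hoechst staining relative to DMSO.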

The nature of assay [16]: APR_HepG2_MicrotubuleCSK_72hr: Apredica 72-hour HepG2 Assay for Microtubule CSK Stabilty (AID 2282919). The settings on record: HepG2 microtubule cytoskeleton, high-content imaging, actives raise or lower the signal. An outline of the steps: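 Read-out is tubulin fluorescence intensity from high-content imaging of HepG2 cells, with nuclei identified by Hoechst 33342. Treatment lasts 72 h at 0.39–200 uM, and curves are fitted bidirectionally against the DMSO negative control.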

Assay [17] can be described thus: APR_HepG2_P-H2AX_24hr: Apredica 24-hour HepG2 Assay for H2AX Phosphorylation (AID 2282920). The settings on record: high-content imaging, actives raise or lower the signal. Summed up:
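High-content imaging of phospho-histone H2A.x immunofluorescence, nuclei counterstained with Hoechst 33342, in fixed HepG2 cells. Compounds ran 0.39–200 uM in duplicate for 24 h, final DMSO 0.5%. Signal change fitted both directions against DMSO.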

Assay [18] in a line: APR_HepG2_StressKinase_72hr: Apredica 72-hour HepG2 Assay for Stress Kinase (AID 2282921). The settings on record: HepG2 stress kinase (phospho-c-Jun) imaging, actives raise or lower the signal. An outline of the steps:
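Dose 0.39–200 uM (10 pts, duplicate), 0.5% DMSO; 72 h; fix 3.7% formaldehyde 30 min RT; Triton permeabilize; anti-phospho-c-Jun/Cy3 + Hoechst 60 min RT; image 20x; fit gain/loss vs DMSO.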

The nature of assay [19]: APR_HepG2_StressKinase_24hr: Apredica 24-hour HepG2 Assay for Stress Kinase (AID 2282922). The settings on record: HepG2 stress kinase (phospho-c-Jun) imaging, actives raise or lower the signal. Summed up:
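HepG2, 24 hr dosing, 0.39–200 uM in duplicate, 0.5% DMSO; formaldehyde fix (3.7%), 0.5% Triton X-100; anti-phospho-c-Jun + Cy3 secondary, Hoechst counterstain; ArrayScan imaging; bidirectional curve fit vs DMSO baseline.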

Assay [20] can be described thus: APR_HepG2_NuclearSize_72hr: Apredica 72-hour HepG2 Assay for Nuclear Size (AID 2282925). The settings on record: high-content imaging, actives raise or lower the signal. An outline of the steps:
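HepG2; cpd 0.39–200 uM, 10 conc, duplicate; 72 h; DMSO 0.5% v/v; fix 3.7% formaldehyde 30 min RT; Triton permeabilization; Hoechst 2 ug/mL; HCS imaging 20x; nuclear diameter; gain/loss fit vs DMSO.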

Chain of CCAAT/enhancer-binding protein beta (Homo sapiens) (P17676 whole entry, looked up): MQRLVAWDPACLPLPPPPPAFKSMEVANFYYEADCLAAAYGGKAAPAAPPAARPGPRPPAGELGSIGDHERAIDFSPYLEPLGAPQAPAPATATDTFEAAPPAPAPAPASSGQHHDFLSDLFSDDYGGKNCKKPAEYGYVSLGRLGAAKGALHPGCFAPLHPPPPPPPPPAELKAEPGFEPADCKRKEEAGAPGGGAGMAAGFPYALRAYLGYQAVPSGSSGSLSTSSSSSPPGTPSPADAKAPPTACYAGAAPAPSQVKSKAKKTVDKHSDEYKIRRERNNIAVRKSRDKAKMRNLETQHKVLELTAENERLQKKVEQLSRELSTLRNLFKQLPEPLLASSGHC

For `CCOP(=S)(OCC)SCCS(=O)(=O)CC`, the compound was called inactive in [1], in assay [2] and in assay [3].

As to `N#CCCO`, the outcome in assay [1], in [2] and in [3] was inactive.

With `COc1ccc(C=O)cc1`, the compound was called inactive in [1], in [2] and in [3].

With `Oc1c(I)cc(I)cc1I`, the compound was called inactive in assay [1], in assay [2] and in assay [3].

With `Nc1ccc(Cl)cc1C(=O)c1ccccc1`, the result in [1], in assay [2] and in assay [3] was inactive.

Regarding `CC1CN1P(=O)(N1CC1C)N1CC1C` (stereo not given), the call in assay [1], in assay [2] and in [3] was inactive.

Turning to `ClCCBr`, the outcome in assay [1], in assay [2] and in assay [3] was inactive.

Turning to `CNC`, the compound was classed as inactive in [1], in assay [2] and in [3].

`CCCCCCCCC(=O)NCc1ccc(O)c(OC)c1`: the call in assay [1], in [2] and in assay [3] was inactive.

`CCCCCCCCCl`: the call in assay [1], in [2] and in assay [3] was inactive.

Regarding `N#CN=C(N)N`, the call in assay [1], in [2] and in assay [3] was inactive.

With `O=P(O)(O)CN(CP(=O)(O)O)CP(=O)(O)O`, the compound was classed as inactive in [1], in [2] and in assay [3].

Turning to `COP(=S)(OC)Oc1ccc(Sc2ccc(OP(=S)(OC)OC)cc2)cc1`, the AC50 in [1] is 0.0233 µM (active). Besides, the compound was called inactive in assay [2] and in assay [3].

As for `O=[N+]([O-])c1ccc(O)c([N+](=O)[O-])c1`, in assay [1], the AC50 is 75.8 µM (active). Further, the result in [2] and in assay [3] was inactive.

For the compound `ClCC(Cl)CCl`, the outcome in assay [4], in [5], in assay [6], in [7], in assay [8] and in assay [9] was inactive. Further, the compound was classed as inactive in [10], in [11], in assay [12], in assay [13], in [14] and in [15]. Further, the outcome in assay [16], in assay [17], in assay [18], in assay [19], in [20] and in [2] was inactive. For the same compound, the outcome in [3] was inactive.

Take `CCCCCCCCc1ccc(O)cc1`: the call in assay [4], in assay [7], in [9], in assay [10], in assay [14] and in assay [16] was inactive. Further, the outcome in [17], in assay [18], in assay [19], in assay [20], in assay [2] and in [3] was inactive. Moreover, the AC50 in [5] was 103 µM (active); in assay [6], 67 µM (active); in assay [8] it was 77.2 µM (active); in [11], 67.3 µM (active); in assay [12] it was 52.5 µM (active); in assay [13], 86.7 µM (active). The AC50 in [15] is 98 µM (active).

Broadly, the AC50 is the concentration giving half of the maximal activity seen.
